We go through 13 compounds from the supplement of paper PMC10646978.

± gives the standard deviation.

What all share (conditions): modulator concentration 10 µM
Experiment [1] deals with RAW-Dual (murine macrophage reporter line). As to the kind of experiment: NF-kB reporter (SEAP) activity fold change vs agonist alone; higher = enhanced NF-kB activity. Put shortly:
(§1)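 RAW-Dual murine macrophage reporter cells were seeded at 50 000 per well in 384-well plates and pre-incubated 1 hour at 37 °C with compound pin-transferred to 10 μM final. After 1 hour, a PRR agonist was added and cells incubated overnight. Supernatant NF-κB (SEAP, QUANTI-Blue, 620 nm absorbance) and IRF (Lucia luciferase, QUANTI-Luc, luminescence) signals were divided by the mean agonist-only control on the same plate to give fold change. Two replicate plates were averaged, with errors by propagation.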

The test system is the same in experiment [2]. As to the kind of experiment: IRF reporter (Lucia luciferase) activity fold change vs agonist alone; higher = enhanced IRF activity. Put shortly: as §1
For experiment [3] the test system is unchanged. As to the kind of experiment: viability score (confluency relative to resting cells, overnight) (fraction); higher = more viable, active = viable (0.7 or more). An outline of the steps: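 Overnight exposure to 10 μM final compound was carried out on RAW-Dual macrophages in 384-well plates. IncuCyte software generated two confluency masks over all wells imaged with IncuCyte. The viability score gives confluency in relation to resting cells. A compound met the cutoff if each mask exceeded 70% of resting cells.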

Where [4] appears, read: agonist: CpG ODN 1826 0.5 ug/mL.

As to `CN1CCN(C2=C(Cl)C(=O)N(c3ccc(Cl)c(Cl)c3)C2=O)CC1`, the NF-kB reporter in experiment [1] (setting [4]) worked out at 0.902 ± 0.11; in experiment [1] (agonist: LPS 0.1 ug/mL), 1.01 ± 0.091; in experiment [1] (agonist: MPLA […]), 0.759 ± 0.045. Moreover, the IRF reporter turned out to be 0.524 ± 0.016 in experiment [2] (agonist: 3'3'-cGAMP 10 ug/mL), 1.54 ± 0.28 in experiment [2] (agonist: LPS 0.1 ug/mL) and 1.24 ± 0.21 in experiment [2] (agonist: MPLA […]). Also, the viability score in experiment [3] is 1.01 (active).

As for `Cc1ccc(C23CC4CC(CC(CN)(C4)C2)C3)cc1.Cl`, the figures for the NF-kB reporter in experiment [1] (setting [4]), in experiment [1] (agonist: LPS 0.1 ug/mL) and in experiment [1] (agonist: MPLA […]) were 0.827 ± 0.062, 1.02 ± 0.063 and 1.95 ± 0.14, respectively. Besides, the IRF reporter was found to be 0.741 ± 0.031 in experiment [2] (agonist: 3'3'-cGAMP 10 ug/mL), 1.27 ± 0.15 in experiment [2] (agonist: LPS 0.1 ug/mL) and 1.29 ± 0.13 in experiment [2] (agonist: MPLA […]). The viability score in experiment [3] was 0.46 (inactive).

As for `C=CCN1C(=O)C(C)(C)COc2cc(NC(=O)c3ccc(Br)o3)ccc21`, the NF-kB reporter was determined as 1.25 ± 0.11 in experiment [1] (setting [4]), 0.93 ± 0.21 in experiment [1] (agonist: LPS 0.1 ug/mL) and 1.07 ± 0.037 in experiment [1] (agonist: MPLA […]). Also, the IRF reporter in experiment [2] (agonist: 3'3'-cGAMP 10 ug/mL) worked out at 0.53 ± 0.046; in experiment [2] (agonist: LPS 0.1 ug/mL), 0.933 ± 0.096; in experiment [2] (agonist: MPLA […]), 0.982 ± 0.24. Moreover, the viability score in experiment [3] is 0.994 (active).

As for `O=[N+]([O-])c1ccc(Cl)c(C=Nc2cccc3c(N=Cc4cc([N+](=O)[O-])ccc4Cl)cccc23)c1`, the NF-kB reporter in experiment [1] (setting [4]) came to 0.841 ± 0.047; in experiment [1] (agonist: LPS 0.1 ug/mL), 1.07 ± 0.078; in experiment [1] (agonist: MPLA […]), 0.988 ± 0.086. Moreover, the IRF reporter came out at 0.816 ± 0.05 in experiment [2] (agonist: 3'3'-cGAMP 10 ug/mL), 1.56 ± 0.1 in experiment [2] (agonist: LPS 0.1 ug/mL) and 1.26 ± 0.13 in experiment [2] (agonist: MPLA […]). Also, in experiment [3], the viability score is 1 (active).

Regarding `CN(C)c1ccc(C=NN2C(=O)c3cccc4cccc(c34)C2=O)cc1`, the NF-kB reporter was determined as 1 ± 0.21 in experiment [1] (setting [4]), 1.1 ± 0.092 in experiment [1] (agonist: LPS 0.1 ug/mL) and 0.964 ± 0.11 in experiment [1] (agonist: MPLA […]). Besides, the IRF reporter in experiment [2] (agonist: 3'3'-cGAMP 10 ug/mL) stood at 1 ± 0.032; in experiment [2] (agonist: LPS 0.1 ug/mL), 1.28 ± 0.23; in experiment [2] (agonist: MPLA […]) it was 1.36 ± 0.17. The viability score in experiment [3] is 1 (active).

As for `O=C(Nc1nc2ccc(Cl)cc2s1)c1ccc(Br)s1`, the NF-kB reporter in experiment [1] (setting [4]) turned out to be 0.998 ± 0.062; in experiment [1] (agonist: LPS 0.1 ug/mL), 0.927 ± 0.072; in experiment [1] (agonist: MPLA […]), 0.924 ± 0.025. The IRF reporter came out at 0.975 ± 0.043 in experiment [2] (agonist: 3'3'-cGAMP 10 ug/mL), 1.06 ± 0.054 in experiment [2] (agonist: LPS 0.1 ug/mL) and 1.09 ± 0.11 in experiment [2] (agonist: MPLA […]). Besides, the viability score in experiment [3] was 0.999 (active).

On to `c1ccc(-n2nnnc2Sc2ncnc3sc4c(c23)CCCC4)cc1`, for which the NF-kB reporter in experiment [1] (setting [4]) came out at 0.74 ± 0.043; in experiment [1] (agonist: LPS 0.1 ug/mL), 0.481 ± 0.088; in experiment [1] (agonist: MPLA […]) it was 0.442 ± 0.027. Further, the IRF reporter in experiment [2] (agonist: 3'3'-cGAMP 10 ug/mL) is 0.0638 ± 0.0026; in experiment [2] (agonist: LPS 0.1 ug/mL), 0.349 ± 0.095; in experiment [2] (agonist: MPLA […]), 0.835 ± 0.14. Also, the viability score in experiment [3] was 0.994 (active).

`CC(CN1c2ccccc2Sc2cccnc21)N(C)C.Cl` (stereo unspecified): the NF-kB reporter in experiment [1] (setting [4]) turned out to be 0.968 ± 0.075; in experiment [1] (agonist: LPS 0.1 ug/mL) it was 0.926 ± 0.11; in experiment [1] (agonist: MPLA […]), 1.07 ± 0.042. The figures for the IRF reporter in experiment [2] (agonist: 3'3'-cGAMP 10 ug/mL), in experiment [2] (agonist: LPS 0.1 ug/mL) and in experiment [2] (agonist: MPLA […]) were 1.03 ± 0.099, 0.935 ± 0.14 and 0.921 ± 0.16, respectively. The viability score in experiment [3] is 1 (active).

Turning to `Cc1c(C(=O)OC(C)C)sc(NC(=O)C(F)(F)F)c1C(=O)OC(C)C`, the results for the NF-kB reporter in experiment [1] (setting [4]), in experiment [1] (agonist: LPS 0.1 ug/mL) and in experiment [1] (agonist: MPLA […]) were 1.4 ± 0.08, 1.01 ± 0.076 and 1.05 ± 0.032, respectively. The IRF reporter in experiment [2] (agonist: 3'3'-cGAMP 10 ug/mL) was 0.781 ± 0.028; in experiment [2] (agonist: LPS 0.1 ug/mL), 0.937 ± 0.067; in experiment [2] (agonist: MPLA […]) it was 1.19 ± 0.22. Besides, the viability score in experiment [3] is 0.993 (active).

Regarding `COc1c(-c2ccc3cc(NS(C)(=O)=O)ccc3c2)cc(-n2ccc(=O)[nH]c2=O)cc1C(C)(C)C`, the NF-kB reporter in experiment [1] (setting [4]) worked out at 0.43 ± 0.1; in experiment [1] (agonist: LPS 0.1 ug/mL), 1.02 ± 0.056; in experiment [1] (agonist: MPLA […]), 0.827 ± 0.093. In addition, the values for the IRF reporter in experiment [2] (agonist: 3'3'-cGAMP 10 ug/mL), in experiment [2] (agonist: LPS 0.1 ug/mL) and in experiment [2] (agonist: MPLA […]) were 0.774 ± 0.043, 1.2 ± 0.29 and 1.2 ± 0.15, respectively. The viability score in experiment [3] was 1.01 (active).

For `O=C(NN=Cc1c(O)ccc2ccccc12)c1[nH]ncc1I`, the NF-kB reporter in experiment [1] (setting [4]) came out at 1.93 ± 0.15; in experiment [1] (agonist: LPS 0.1 ug/mL), 1.24 ± 0.081; in experiment [1] (agonist: MPLA […]), 1.4 ± 0.063. Besides, the IRF reporter in experiment [2] (agonist: 3'3'-cGAMP 10 ug/mL) stood at 0.491 ± 0.021; in experiment [2] (agonist: LPS 0.1 ug/mL), 1.32 ± 0.076; in experiment [2] (agonist: MPLA […]), 1.3 ± 0.094. Besides, the viability score in experiment [3] was 0.906 (active).

Take `Cc1ccc(CSc2nc3sc4c(c3c(=O)n2-c2ccccc2)CC(C)(C)OC4)c(C)c1`: the NF-kB reporter came to 0.984 ± 0.093 in experiment [1] (setting [4]), 1.06 ± 0.075 in experiment [1] (agonist: LPS 0.1 ug/mL) and 0.91 ± 0.054 in experiment [1] (agonist: MPLA […]). Further, the IRF reporter in experiment [2] (agonist: 3'3'-cGAMP 10 ug/mL) was 1.05 ± 0.039; in experiment [2] (agonist: LPS 0.1 ug/mL) it was 1.41 ± 0.12; in experiment [2] (agonist: MPLA […]), 1.1 ± 0.21. The viability score in experiment [3] is 1.02 (active).

Consider `Cn1ncc(Cl)c1-c1cc(C(=O)N[C@H](CN)Cc2ccc(F)c(F)c2)oc1Cl`, for which the NF-kB reporter in experiment [1] (setting [4]) came to 1.13 ± 0.34; in experiment [1] (agonist: LPS 0.1 ug/mL), 1.49 ± 0.11; in experiment [1] (agonist: MPLA […]) it was 1.48 ± 0.14. The IRF reporter in experiment [2] (agonist: 3'3'-cGAMP 10 ug/mL) came to 0.363 ± 0.014; in experiment [2] (agonist: LPS 0.1 ug/mL), 0.597 ± 0.064; in experiment [2] (agonist: MPLA […]) it was 0.827 ± 0.079. Also, the viability score in experiment [3] is 0.661 (inactive).
